# In the supplement of paper PMC8728848:
# This excerpt belongs to a sample that is enriched for the strongest signals.
# B1: GS7807Q-bfa-507-19-507 (Bacteroides fragilis) (protein)
# chain: ASCNKFDDLNTNPDAATKVTAPMLATKLILNITQQGSAKNFVYHSMLSKQIAWSENASDEQYNLFGRTDFDGYTILTNCQKMVDAANEGDKDSYAALAKFMKAYKLFYKSLEVGDIPYSDALKGEEGVQKPKYDTQKEVMRQVLEDLEEAYTLFSSGSDFDGDPIFGGDTENWKKTVVAFELKVLTHLCKKDTDADLKVKERFARLVSSGSLMTSNADNFQLVYSNKAGQLYPFYYTQNKHSDYLMMSSVIIDNLKKFNDYRMFYYASPAKAQTDKGIKDSEWDAYLSIDPSDSYSNISVLYGKGEFCLANLRYTRVPEGEPLMRLSYAEQNFILAEGAVRGWISEDASTYYKKGIEASMNFIADNTPDKEEYTHGRTITQEYIQEYLAQPVIQLSGDKEKDLEMILLQRYLASFLQHPYDAYYDYRRTGYPVLPINPSTNLNTEKNKIPTRWMYPEAEFSYNPDNANEAVQRQYNGSDDVNKLMWILQ
# Columns and labels:
# Assay in all cases: glycan array binding signal (z-score within array); higher = stronger binding
# Settings in all cases: glycan notation: IUPAC condensed, linker removed
# Fuc(a1-2)Gal(b1-3)GalNAc = molecular target: Fuc(a1-2)Gal(b1-3)GalNAc
# Summary of the method: (§1)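 Glycan array binding is given as a within-array Z-score, which can be read as non-binding when negative. The arrays, 3228 of them, came from the Consortium for Functional Glycomics database and were retained only where the protein sequence was available. Z-scores were averaged across arrays of the same protein sequence at different concentrations or buffers and across linkers.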
# [1] = molecular target: Fuc(a1-2)Gal(b1-3)GalNAc(a1-3)[Fuc(a1-2)]Gal(b1-4)Glc
# Summary of the method: as §1
# [2] = molecular target: Fuc(a1-2)Gal(b1-4)GlcNAc(b1-2)Man(a1-3)[Fuc(a1-2)Gal(b1-4)GlcNAc(b1-2)Man(a1-6)]Man(b1-4)GlcNAc(b1-4)GlcNAc
# Summary of the method: as §1
# [3] = molecular target: Fuc(a1-2)Gal(b1-4)GlcNAc(b1-3)[Fuc(a1-3)[Gal(b1-4)]GlcNAc(b1-6)]Gal(b1-4)Glc
# Summary of the method: as §1
# [4] = molecular target: Fuc(a1-2)Gal(b1-4)GlcNAc(b1-6)GalNAc
# Summary of the method: as §1
# [5] = molecular target: Fuc(a1-2)Gal(b1-4)[Fuc(a1-3)]GlcNAc(b1-3)GalNAc
# Summary of the method: as §1
# [6] = molecular target: Fuc(a1-2)Gal3S(b1-4)GlcNAc
# Summary of the method: as §1
# [7] = molecular target: Fuc(a1-2)[Gal(a1-3)]Gal(b1-4)GlcNAc(b1-2)Man
# Summary of the method: as §1
# [8] = molecular target: Fuc(a1-2)[Gal(a1-3)]Gal(b1-4)[Fuc(a1-3)]Glc
# Summary of the method: as §1
# [9] = molecular target: Fuc(a1-2)[GalNAc(a1-3)]Gal(b1-3)GlcNAc(b1-6)GalNAc
# Summary of the method: as §1
# [10] = molecular target: Fuc(a1-2)[GalNAc(a1-3)]Gal(b1-4)GlcNAc(b1-2)Man(a1-3)[Fuc(a1-2)[GalNAc(a1-3)]Gal(b1-4)GlcNAc(b1-2)Man(a1-6)]Man(b1-4)GlcNAc(b1-4)[Fuc(a1-6)]GlcNAc
# Summary of the method: as §1
# [11] = molecular target: Fuc(a1-3)[Gal(b1-4)]GlcNAc(b1-2)Man(a1-3)[Fuc(a1-3)[Gal(b1-4)]GlcNAc(b1-2)Man(a1-6)]Man(b1-4)GlcNAc(b1-4)[Fuc(a1-6)]GlcNAc
# Summary of the method: as §1
# [12] = molecular target: Fuc(a1-3)[Gal(b1-4)]GlcNAc6S
# Summary of the method: as §1
# [13] = molecular target: Gal(a1-3)Gal(b1-4)GlcNAc(b1-2)Man(a1-3)[Gal(a1-3)Gal(b1-4)GlcNAc(b1-2)Man(a1-6)]Man(b1-4)GlcNAc(b1-4)GlcNAc
# Summary of the method: as §1
# [14] = molecular target: Gal(a1-3)Gal(b1-4)[Fuc(a1-3)]GlcNAc
# Summary of the method: as §1
# Gal(a1-3)GalNAc = molecular target: Gal(a1-3)GalNAc
# Summary of the method: as §1
# [15] = molecular target: Gal(a1-3)[Gal(a1-4)]Gal(b1-4)GlcNAc
# Summary of the method: as §1
# [16] = molecular target: Gal(a1-4)Gal(b1-4)GlcNAc(b1-3)Gal(b1-4)Glc
# Summary of the method: as §1
# Gal(b1-3)GalNAc(b1-3)Gal = molecular target: Gal(b1-3)GalNAc(b1-3)Gal
# Summary of the method: as §1
# Gal(b1-3)GlcNAc(b1-2)Man = molecular target: Gal(b1-3)GlcNAc(b1-2)Man
# Summary of the method: as §1
# [17] = molecular target: Gal(b1-3)GlcNAc(b1-2)[Gal(b1-3)GlcNAc(b1-6)]Man(a1-6)[Gal(b1-3)GlcNAc(b1-2)Man(a1-3)]Man(b1-4)GlcNAc(b1-4)GlcNAc
# Summary of the method: as §1
# [18] = molecular target: Gal(b1-3)GlcNAc(b1-3)Gal(b1-4)GlcNAc(b1-3)Gal(b1-4)GlcNAc(b1-2)[Gal(b1-3)GlcNAc(b1-3)Gal(b1-4)GlcNAc(b1-3)Gal(b1-4)GlcNAc(b1-6)]Man(a1-6)[Gal(b1-3)GlcNAc(b1-3)Gal(b1-4)GlcNAc(b1-3)Gal(b1-4)GlcNAc(b1-2)Man(a1-3)]Man(b1-4)GlcNAc(b1-4)[Fuc(a1-6)]GlcNAc
# Summary of the method: as §1
# [19] = molecular target: Gal(b1-3)GlcNAc(b1-3)Gal(b1-4)GlcNAc(b1-6)[Gal(b1-3)GlcNAc(b1-3)]Gal(b1-4)Glc
# Summary of the method: as §1
# [20] = molecular target: Gal(b1-3)[Fuc(a1-4)]GlcNAc(b1-2)Man(a1-3)[Gal(b1-3)[Fuc(a1-4)]GlcNAc(b1-2)Man(a1-6)]Man(b1-4)GlcNAc(b1-4)[Fuc(a1-6)]GlcNAc
# Summary of the method: as §1
# [21] = molecular target: Gal(b1-4)GalNAc(b1-3)[Fuc(a1-2)]Gal(b1-4)GlcNAc
# Summary of the method: as §1
# Gal(b1-4)GlcNAc(b1-2)Man = molecular target: Gal(b1-4)GlcNAc(b1-2)Man
# Summary of the method: as §1
# [22] = molecular target: Gal(b1-4)GlcNAc(b1-2)Man(a1-6)Man(b1-4)GlcNAc(b1-4)GlcNAc
# Summary of the method: as §1
# [23] = molecular target: Gal(b1-4)GlcNAc(b1-2)[Gal(b1-4)GlcNAc(b1-6)]Man(a1-6)[GlcNAc(b1-4)][Gal(b1-4)GlcNAc(b1-2)[Gal(b1-4)GlcNAc(b1-4)]Man(a1-3)]Man(b1-4)GlcNAc(b1-4)[Fuc(a1-6)]GlcNAc
# Summary of the method: as §1
# [24] = molecular target: Gal(b1-4)GlcNAc(b1-3)Gal(b1-4)GlcNAc(b1-2)Man(a1-3)[Gal(b1-4)GlcNAc(b1-3)Gal(b1-4)GlcNAc(b1-2)Man(a1-6)]Man(b1-4)GlcNAc(b1-4)GlcNAc
# Summary of the method: as §1
# [25] = molecular target: Gal(b1-4)GlcNAc(b1-3)Gal(b1-4)GlcNAc(b1-3)Gal(b1-4)GlcNAc
# Summary of the method: as §1
binder,measurement,setting,value
B1,glycan array binding signal (z-score),Fuc(a1-2)Gal(b1-3)GalNAc,-1.06
same,glycan array binding signal (z-score),[1],-0.063
same,glycan array binding signal (z-score),[2],6.11
same,glycan array binding signal (z-score),[3],0.636
same,glycan array binding signal (z-score),[4],4.43
same,glycan array binding signal (z-score),[5],1.5
same,glycan array binding signal (z-score),[6],-0.3
same,glycan array binding signal (z-score),[7],-0.226
same,glycan array binding signal (z-score),[8],1.42
same,glycan array binding signal (z-score),[9],-0.083
same,glycan array binding signal (z-score),[10],-0.243
same,glycan array binding signal (z-score),[11],-0.03
same,glycan array binding signal (z-score),[12],-1.03
same,glycan array binding signal (z-score),[13],3.33
same,glycan array binding signal (z-score),[14],0.431
same,glycan array binding signal (z-score),Gal(a1-3)GalNAc,-0.197
same,glycan array binding signal (z-score),[15],0.361
same,glycan array binding signal (z-score),[16],-0.723
same,glycan array binding signal (z-score),Gal(b1-3)GalNAc(b1-3)Gal,0.094
same,glycan array binding signal (z-score),Gal(b1-3)GlcNAc(b1-2)Man,-0.443
same,glycan array binding signal (z-score),[17],0.94
same,glycan array binding signal (z-score),[18],3.08
same,glycan array binding signal (z-score),[19],3.63
same,glycan array binding signal (z-score),[20],3.07
same,glycan array binding signal (z-score),[21],0.8
same,glycan array binding signal (z-score),Gal(b1-4)GlcNAc(b1-2)Man,0.859
same,glycan array binding signal (z-score),[22],0.767
same,glycan array binding signal (z-score),[23],-0.993
same,glycan array binding signal (z-score),[24],3.08
same,glycan array binding signal (z-score),[25],0.693
